The values below come from the supplement of paper PMC10849652.

The full data set covers some 7,900 targets. This sample favours those with a hit. About 0.6% of all pairs of compound and target were hits. Values without a mark were called inactive.

Common to all, as to experiment: log2 fold change, soluble protein after heating vs DMSO (PISA); higher = thermal stabilisation; K562 cells, 10 uM, 30 min; active = over 0.2 and 3.5 SD of the protein, either way, in both replicates (recomputed)
Compound in assay [1]: COC1=CC=C(C=C1)CN2C=CC3=C2C=C(C=C3)C(=O)NO
Summed up: (§1)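 K562 cells at 2×10^6 cells/mL were exposed to 10 μM compound for 30 min, then aliquots were heated for 3 min across 48°C-58°C, pooled, and extracted in PBS containing 0.5% NP-40 at 4°C. The supernatant after 21,000xg for 90 min was taken as soluble protein and measured by TMTpro 16plex LC-MS/MS with channel sums equalised. Thermal stability is reported relative to control samples, with values from duplicates. Fold changes are given on a log2 scale.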

Compound in a further assay: CON(C)C(=O)N1N=C(c2cc(F)ccc2F)S[C@@]1(CCCN)c1ccccc1 [filanesib]
Summed up:
as §1

Compound in a further assay: COc1cc(C(=O)O)ccc1NC(=O)[C@@H]1N[C@@H](CC(C)(C)C)[C@](C#N)(c2ccc(Cl)cc2F)[C@H]1c1cccc(Cl)c1F [idasanutlin]
An outline of the steps: as §1

Compound in a further assay: COc1cc(Nc2ncc3c(n2)-c2ccc(Cl)cc2C(c2c(F)cccc2OC)=NC3)ccc1C(=O)O [alisertib]
Summed up:
as §1

Compound in assay [2]: COc1cc2nc(-c3cc(F)ccc3O)nc(N[C@@H]3CNC[C@H]3C(C)(C)O)c2cc1OC
An outline of the steps:
as §1

Compound in another assay: COc1cc2ncnc(Nc3ccc(F)c(Cl)c3)c2cc1OCCCN1CCOCC1 [gefitinib]
Summed up:
as §1

Compound in assay [3]: COc1cccc2cc(-c3nc([C@H]4CC[C@H](C(=O)O)CC4)n4ncnc(N)c34)[nH]c12
An outline of the steps:
as §1

Compound in a further assay: CS(=O)(=O)CCNCc1ccc(-c2ccc3ncnc(Nc4ccc(OCc5cccc(F)c5)c(Cl)c4)c3c2)o1 [lapatinib]
Summed up:
as §1

Compound in the next assay: CS(=O)(=O)N1CCN(Cc2cc3nc(-c4cccc5[nH]ncc45)nc(N4CCOCC4)c3s2)CC1 [pictilisib]
An outline of the steps: as §1

Compound in assay [4]: CS(=O)(=O)c1ccc(-c2cnc(N)c(C(=O)Nc3ccccc3)n2)cc1
An outline of the steps:
as §1

Compound in another assay: C[C@@H](Oc1cc(-c2cnn(C3CCNCC3)c2)cnc1N)c1c(Cl)ccc(F)c1Cl [crizotinib]
An outline of the steps:
as §1

Compound in assay [5]: C[C@@H]1COCCN1C2=NC(=NC(=C2)C3(CC3)S(=O)(=O)C)C4=C5C=CNC5=CC=C4
An outline of the steps: as §1

Compound in the next assay: Cc1cc(Nc2cc(CN3CCOCC3)c3nc(C)c(Cc4ccc(Cl)cc4F)n3n2)n[nH]1 [gandotinib]
An outline of the steps:
as §1

Compound in another assay: Cc1cc(Nc2cc(N3CCN(C)CC3)nc(Sc3ccc(NC(=O)C4CC4)cc3)n2)n[nH]1 [tozasertib]
Summed up: as §1

Compound in the next assay: Cc1ccc(-n2nc(C(C)(C)C)cc2NC(=O)Nc2ccc(OCCN3CCOCC3)c3ccccc23)cc1 [doramapimod]
Summed up:
as §1

Compound in the next assay: Cc1ccc(C(=O)N(CCCN)[C@@H](c2nc3cc(Cl)ccc3c(=O)n2Cc2ccccc2)C(C)C)cc1 [ispinesib]
Summed up:
as §1

Compound in another assay: CO[C@H]1C[C@@H]2CC[C@@H](C)[C@@](O)(O2)C(=O)C(=O)N2CCCC[C@H]2C(=O)O[C@H]([C@H](C)C[C@@H]2CC[C@H](n3cnnn3)[C@H](OC)C2)CC(=O)[C@H](C)/C=C(\C)[C@@H](O)[C@@H](OC)C(=O)[C@H](C)C[C@H](C)/C=C/C=C/C=C/1C [zotarolimus]
Summed up: as §1

Compound in assay [6]: C[C@H](C1=CC=C(C=C1)C(=O)NC2=C3C=CNC3=NC=C2)N
An outline of the steps: as §1

Compound in a further assay: C[C@H](Nc1ncnc2nc[nH]c12)c1cc2cccc(Cl)c2c(=O)n1-c1ccccc1 [duvelisib]
An outline of the steps: as §1

Compound in assay [7]: Cc1cc(SCc2sc(-c3ccc(C(F)(F)F)cc3)nc2C)ccc1OCC(=O)O
Summed up: as §1

UniProt Q14746, sequence (Q14746 whole entry, looked up): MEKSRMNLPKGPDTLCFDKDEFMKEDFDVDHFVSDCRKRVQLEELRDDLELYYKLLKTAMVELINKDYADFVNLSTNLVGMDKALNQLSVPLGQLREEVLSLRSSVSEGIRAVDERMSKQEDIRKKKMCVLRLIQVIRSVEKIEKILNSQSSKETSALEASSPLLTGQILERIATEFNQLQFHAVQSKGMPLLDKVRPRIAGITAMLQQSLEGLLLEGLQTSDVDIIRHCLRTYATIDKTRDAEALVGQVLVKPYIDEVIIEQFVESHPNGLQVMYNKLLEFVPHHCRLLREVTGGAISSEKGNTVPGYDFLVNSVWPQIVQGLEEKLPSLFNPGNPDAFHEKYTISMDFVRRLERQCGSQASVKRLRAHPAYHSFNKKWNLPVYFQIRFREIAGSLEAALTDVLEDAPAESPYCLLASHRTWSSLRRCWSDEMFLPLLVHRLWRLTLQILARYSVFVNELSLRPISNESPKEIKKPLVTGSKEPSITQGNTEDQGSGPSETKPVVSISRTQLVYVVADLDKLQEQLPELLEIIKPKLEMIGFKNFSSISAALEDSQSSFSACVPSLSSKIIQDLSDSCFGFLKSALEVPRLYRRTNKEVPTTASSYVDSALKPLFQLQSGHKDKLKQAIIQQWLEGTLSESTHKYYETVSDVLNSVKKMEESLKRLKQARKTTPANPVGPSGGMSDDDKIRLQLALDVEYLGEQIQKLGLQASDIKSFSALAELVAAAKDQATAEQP
UniProt Q7Z4R8, sequence (Q7Z4R8 whole entry, looked up): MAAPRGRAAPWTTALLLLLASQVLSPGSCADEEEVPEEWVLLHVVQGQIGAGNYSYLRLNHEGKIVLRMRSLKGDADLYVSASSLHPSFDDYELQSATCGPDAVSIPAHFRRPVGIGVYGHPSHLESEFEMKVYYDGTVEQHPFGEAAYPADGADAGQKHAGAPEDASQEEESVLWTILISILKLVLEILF
UniProt Q14061, sequence (Q14061 whole entry, looked up): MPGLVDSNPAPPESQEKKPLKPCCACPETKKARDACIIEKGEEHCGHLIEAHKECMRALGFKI
UniProt P55211, sequence (P55211 whole entry, looked up): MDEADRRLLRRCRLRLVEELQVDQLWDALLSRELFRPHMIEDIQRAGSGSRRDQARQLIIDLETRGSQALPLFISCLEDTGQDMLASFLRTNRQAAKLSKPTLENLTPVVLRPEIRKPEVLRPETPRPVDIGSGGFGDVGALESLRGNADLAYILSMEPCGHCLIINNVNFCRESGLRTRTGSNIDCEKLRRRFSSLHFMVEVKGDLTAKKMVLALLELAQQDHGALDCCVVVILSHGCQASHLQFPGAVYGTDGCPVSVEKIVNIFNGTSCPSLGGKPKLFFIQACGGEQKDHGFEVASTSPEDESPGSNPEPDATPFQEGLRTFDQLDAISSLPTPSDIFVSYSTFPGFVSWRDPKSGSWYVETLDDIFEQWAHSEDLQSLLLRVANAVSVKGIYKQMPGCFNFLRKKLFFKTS
UniProt Q14677, sequence (Q14677 whole entry, looked up): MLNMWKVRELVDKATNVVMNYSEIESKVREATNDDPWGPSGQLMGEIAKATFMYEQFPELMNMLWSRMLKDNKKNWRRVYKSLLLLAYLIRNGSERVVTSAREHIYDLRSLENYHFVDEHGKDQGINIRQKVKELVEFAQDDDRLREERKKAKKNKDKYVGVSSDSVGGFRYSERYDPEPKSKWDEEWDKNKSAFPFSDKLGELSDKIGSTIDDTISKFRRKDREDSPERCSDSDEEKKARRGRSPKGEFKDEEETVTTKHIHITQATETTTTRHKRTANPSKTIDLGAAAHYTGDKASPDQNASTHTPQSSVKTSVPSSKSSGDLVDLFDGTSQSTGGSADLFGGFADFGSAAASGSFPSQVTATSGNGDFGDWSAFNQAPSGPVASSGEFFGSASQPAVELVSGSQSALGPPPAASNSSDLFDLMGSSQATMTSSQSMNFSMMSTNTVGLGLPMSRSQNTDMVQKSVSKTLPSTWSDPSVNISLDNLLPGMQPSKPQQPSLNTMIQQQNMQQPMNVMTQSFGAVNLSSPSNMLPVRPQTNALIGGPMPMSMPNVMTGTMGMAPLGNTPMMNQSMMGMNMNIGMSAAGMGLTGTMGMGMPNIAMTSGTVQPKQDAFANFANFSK
UniProt P11802, sequence (P11802 whole entry, looked up): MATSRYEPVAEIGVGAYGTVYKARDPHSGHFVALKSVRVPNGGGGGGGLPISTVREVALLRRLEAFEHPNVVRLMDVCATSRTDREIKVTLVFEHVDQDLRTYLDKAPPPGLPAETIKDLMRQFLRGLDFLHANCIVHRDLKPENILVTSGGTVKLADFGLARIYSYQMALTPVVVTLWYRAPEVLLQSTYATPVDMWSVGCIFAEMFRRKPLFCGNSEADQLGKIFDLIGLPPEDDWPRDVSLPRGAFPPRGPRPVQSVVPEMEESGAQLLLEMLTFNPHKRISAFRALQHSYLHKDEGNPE
UniProt Q9UNS2, sequence (Q9UNS2 whole entry, looked up): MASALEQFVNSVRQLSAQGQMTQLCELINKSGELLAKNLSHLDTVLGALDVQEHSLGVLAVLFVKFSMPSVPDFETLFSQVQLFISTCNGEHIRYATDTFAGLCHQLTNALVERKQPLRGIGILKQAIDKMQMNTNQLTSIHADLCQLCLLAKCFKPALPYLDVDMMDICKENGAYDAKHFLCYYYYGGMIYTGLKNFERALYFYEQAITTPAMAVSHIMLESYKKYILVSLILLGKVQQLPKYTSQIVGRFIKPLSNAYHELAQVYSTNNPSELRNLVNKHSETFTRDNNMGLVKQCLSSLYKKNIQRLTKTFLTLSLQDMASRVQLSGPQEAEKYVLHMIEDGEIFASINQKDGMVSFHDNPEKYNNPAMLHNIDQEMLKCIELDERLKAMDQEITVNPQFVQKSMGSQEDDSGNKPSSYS
UniProt Q13901, sequence (Q13901 whole entry, looked up): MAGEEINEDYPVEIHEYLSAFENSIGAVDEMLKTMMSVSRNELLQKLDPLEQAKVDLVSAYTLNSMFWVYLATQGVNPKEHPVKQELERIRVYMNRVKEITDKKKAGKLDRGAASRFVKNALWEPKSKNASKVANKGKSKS
UniProt Q5BKX5, sequence (Q5BKX5 whole entry, looked up): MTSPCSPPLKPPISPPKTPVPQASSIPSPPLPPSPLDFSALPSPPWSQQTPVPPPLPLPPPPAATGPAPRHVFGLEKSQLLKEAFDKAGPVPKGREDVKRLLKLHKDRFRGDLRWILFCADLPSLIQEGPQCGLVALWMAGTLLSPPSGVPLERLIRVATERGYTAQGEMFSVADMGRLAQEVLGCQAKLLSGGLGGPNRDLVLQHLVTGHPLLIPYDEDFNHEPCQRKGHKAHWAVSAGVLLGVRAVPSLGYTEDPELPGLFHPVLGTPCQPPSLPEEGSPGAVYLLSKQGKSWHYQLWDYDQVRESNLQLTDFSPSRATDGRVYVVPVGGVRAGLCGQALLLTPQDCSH

On to COPS3 isoform 2 (UniProt Q9UNS2), for which the log2 fold change was -0.144 in assay [1]; 0.157 in the assay with filanesib; 0.138 with idasanutlin; -0.008 in the assay with alisertib; 0.321 in assay [2]; 0.005 in the assay with gefitinib. In addition, the log2 fold change in assay [3] was 0.083; with lapatinib, -0.211; in the assay with pictilisib it was 0.128; in [4], 0.054; with crizotinib, 0.046; in assay [5], 0.116. Besides, the log2 fold change was -0.084 with gandotinib, -0.165 with tozasertib, 0.028 with doramapimod and -0.371 with ispinesib.
In the case of CDK4 (UniProt P11802), the log2 fold change in [1] was -0.111; with filanesib, 0.09; with zotarolimus it was -0.071; with idasanutlin, 0.061; in the assay with alisertib, 0.062; in assay [2], -0.049. The log2 fold change is 0.017 in the assay with gefitinib; -0.057 in [3]; -0.031 with lapatinib; 0.108 in assay [4]; -0.108 with crizotinib; -0.152 in [5]. The log2 fold change in assay [6] was 0.377; with duvelisib, 0.104; in assay [7], 0.021; with doramapimod, 0.079; with ispinesib it was 0.094.
As to C19orf54 (UniProt Q5BKX5), the log2 fold change in assay [1] is -0.025; with filanesib, -0.278; with zotarolimus, 0.024; in the assay with idasanutlin, -0.094; in [2], 0.123; in the assay with lapatinib, -0.125. For the same target, the log2 fold change is 0.053 with pictilisib; -0.026 in assay [4]; 0.025 with crizotinib; 0.182 in assay [5]; 0.127 in assay [6]; 0.072 in the assay with duvelisib. Further, the log2 fold change with gandotinib was -0.073; with tozasertib, 0.006; in assay [7], 0.032; with doramapimod, -0.061; with ispinesib, -0.091.
With COG2 (UniProt Q14746), the log2 fold change is -0.006 in assay [1]; 0.25 with filanesib; -0.048 with zotarolimus; -0.053 in the assay with idasanutlin; 0.58 with alisertib; -0.187 in the assay with gefitinib. In addition, the log2 fold change in assay [3] is 0.631 (active); in [4], -0.029; in the assay with crizotinib, -0.17; in assay [5] it was 0.094; in assay [6], 0.483; in the assay with duvelisib, -0.094. The log2 fold change with tozasertib is -0.153; in [7], 0.061; with doramapimod, 0; in the assay with ispinesib it was -0.264.
Consider CASP9 (UniProt P55211), for which the log2 fold change in assay [1] is 0.095; in the assay with filanesib, 0.169; with zotarolimus, -0.043; with idasanutlin, -0.008; in [2] it was 0.02; with gefitinib, 0.146. Besides, the log2 fold change in the assay with lapatinib is -0.034; with pictilisib it was -0.019; in assay [4], 0.088; with crizotinib, 0.002; in [5], 0.014; in assay [6], 0.014. The log2 fold change with duvelisib was 0.104; with gandotinib it was -0.152; with tozasertib, 0.138; in assay [7] it was 0.064; in the assay with doramapimod, 0.05; in the assay with ispinesib, 0.037.
In the case of C1D (UniProt Q13901), the log2 fold change in assay [1] is -0.171; in the assay with filanesib it was -0.041; in the assay with idasanutlin, 0.12; in the assay with alisertib, -0.138; in assay [2], -0.101; with gefitinib, 0.043. For the same target, the log2 fold change in assay [3] was -0.027; in the assay with lapatinib it was 0.006; with pictilisib, 0.012; in assay [4], -0.073; in the assay with crizotinib it was 0.06; in [5], -0.107. The log2 fold change was 0.01 with gandotinib, 0.005 with tozasertib, -0.089 with doramapimod and 0.007 in the assay with ispinesib.
Take C6orf120 (UniProt Q7Z4R8): the log2 fold change in assay [1] was 0.003; in the assay with filanesib it was -0.053; in [2] it was -0.135; with gefitinib it was -0.008; with lapatinib it was -0.114; in [4], 0.069. Also, the log2 fold change in the assay with crizotinib is -0.04; with duvelisib, -0.052; in the assay with tozasertib, -0.032; in assay [7], 0.113; in the assay with doramapimod, 0.134; with ispinesib, -0.07.
For the target CLINT1 isoform 3 (UniProt Q14677), the log2 fold change is -0.159 in assay [1]; 0.155 with filanesib; -0.031 with zotarolimus; 0 in the assay with idasanutlin; -0.105 with alisertib; 0.074 in assay [2]. Further, the log2 fold change is 0.148 in the assay with gefitinib; -0.041 in [3]; 0.014 with lapatinib; -0.019 in assay [4]; 0.02 with crizotinib; 0.159 in assay [6]. For the same target, the log2 fold change with duvelisib is -0.029; with gandotinib it was 0.047; in the assay with tozasertib it was -0.025; in [7], -0.097; with doramapimod, 0.012; in the assay with ispinesib, -0.001.
Take COX17 (UniProt Q14061): the log2 fold change in assay [1] was 0.183; with filanesib, -0.059; in the assay with zotarolimus it was 0.034; with idasanutlin it was 0.059; with alisertib, -0.112; with gefitinib, -0.055. Besides, the log2 fold change in assay [3] was 0.02; in the assay with pictilisib it was 0.092; in assay [4], 0.026; with crizotinib, 0.164; in [5], 0.206; in [6], -0.072. Also, the log2 fold change with duvelisib is 0.256; with gandotinib, -0.11; in the assay with tozasertib, 0.005; in [7] it was -0.021; with doramapimod it was -0.037; with ispinesib it was 0.137.
